Records with an inconclusive call do not appear. Calls of active or inactive are those of the source. Unless noted, calls come from the whole dose curve.
Assays:
[1] = Validation screen for inhibitors of Lassa infection (AID 463096); note: potency is the fitted concentration of half-maximal effect
[2] = Inducers of the Endoplasmic Reticulum Stress Response (ERSR) in human glioma: Validation (AID 504836; active = well fitted curve in the direction sought with a large enough effect; an effect the other way counts as inactive or inconclusive; note: 0% is about no effect)
In short: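 ERSR induction read as luciferase luminescence (Bright-Glo, 10 min at room temperature) in stably transfected human U87-MG glioma cells exposed to compounds for 16 h, using GRP78 as sensor.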

[3] = qHTS for Inhibitors of the Functional Ribonucleoprotein Complex (vRNP) of Lassa (LASV) Arenavirus: LASV Primary Screen - GLuc reporter signal (AID 1347082; calls by dose curve; tested in HEK293 reporter line; note: series mostly up to about 57 µM; % is set by controls: 0 for no effect and ±100 for the full control effect; nearly all actives have a fitted effect of over 60% in size)
[4] = qHTS for Inhibitors of the Functional Ribonucleoprotein Complex (vRNP) of Lassa (LASV) Arenavirus: Viability assay - alamar blue signal for LASV Primary Screen (AID 1347083; calls by dose curve; tested in HEK293 reporter line; note: series mostly up to about 57 µM; % is set by controls: 0 for no effect and ±100 for the full control effect; nearly all actives have a fitted effect of over 80% in size)
[5] = qHTS for Inhibitors of the Functional Ribonucleoprotein Complex (vRNP) of Lymphocytic Choriomeningitis Arenaviruses (LCMV): Viability assay - alamar blue signal for LCMV Primary Screen (AID 1347085; calls by dose curve; tested in HEK293 reporter line; note: series mostly up to about 57 µM; % is set by controls: 0 for no effect and ±100 for the full control effect; nearly all actives have a fitted effect of over 80% in size)
[6] = target: Nucleoprotein (Lymphocytic choriomeningitis virus (strain Armstrong)) (UniProt P09992); assay: qHTS for Inhibitors of the Functional Ribonucleoprotein Complex (vRNP) of Lymphocytic Choriomeningitis Arenaviruses (LCMV): LCMV Primary Screen - GLuc reporter signal (AID 1347086); note: series mostly up to about 57 µM; % is set by controls: 0 for no effect and ±100 for the full control effect; nearly all actives have a fitted effect of over 70% in size
Chain of Nucleoprotein (Lymphocytic choriomeningitis virus (strain Armstrong)) (P09992 whole entry, looked up): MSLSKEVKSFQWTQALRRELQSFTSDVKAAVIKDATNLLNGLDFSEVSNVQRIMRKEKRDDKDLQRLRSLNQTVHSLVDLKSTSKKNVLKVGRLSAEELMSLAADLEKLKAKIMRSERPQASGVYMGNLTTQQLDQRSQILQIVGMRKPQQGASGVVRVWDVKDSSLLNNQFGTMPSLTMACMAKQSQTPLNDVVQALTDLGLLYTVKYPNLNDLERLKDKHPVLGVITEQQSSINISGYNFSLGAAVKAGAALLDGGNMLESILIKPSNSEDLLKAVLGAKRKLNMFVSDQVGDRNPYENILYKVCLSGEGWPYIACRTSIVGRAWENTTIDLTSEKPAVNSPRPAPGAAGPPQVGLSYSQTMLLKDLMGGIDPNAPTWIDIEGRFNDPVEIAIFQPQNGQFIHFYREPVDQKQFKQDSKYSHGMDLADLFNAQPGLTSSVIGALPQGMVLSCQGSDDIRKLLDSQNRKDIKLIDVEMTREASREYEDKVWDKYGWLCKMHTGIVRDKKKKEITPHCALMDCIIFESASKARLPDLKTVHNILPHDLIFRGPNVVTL

[7] = target: Alpha-galactosidase (Coffea arabica) (UniProt Q42656); assay: Counterscreen for Glucocerebrosidase Inhibitors: qHTS Assay for Coffee Bean alpha-Galactosidase at pH 4.5 (AID 957; active = well fitted curve in the direction sought with a large enough effect; an effect the other way counts as inactive or inconclusive;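 note: series mostly up to about 77 µM; plate controls were enzyme alone for no effect and no enzyme for full effect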)
Chain of Alpha-galactosidase (Coffea arabica) (Q42656 whole entry, looked up): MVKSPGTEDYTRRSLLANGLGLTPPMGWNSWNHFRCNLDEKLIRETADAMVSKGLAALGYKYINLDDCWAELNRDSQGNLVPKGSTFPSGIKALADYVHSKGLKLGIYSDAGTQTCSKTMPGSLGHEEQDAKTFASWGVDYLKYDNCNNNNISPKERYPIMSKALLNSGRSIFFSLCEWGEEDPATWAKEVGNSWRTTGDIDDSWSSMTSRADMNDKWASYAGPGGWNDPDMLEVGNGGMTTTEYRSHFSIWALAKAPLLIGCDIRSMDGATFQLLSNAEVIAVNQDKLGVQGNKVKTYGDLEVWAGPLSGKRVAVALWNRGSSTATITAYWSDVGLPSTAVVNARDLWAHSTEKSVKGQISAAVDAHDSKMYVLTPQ
In short: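 Green coffee bean enzyme (2 nM final) was incubated with compounds (0.7 nM to 77 uM) and 4-methylumbelliferyl alpha-D-galactopyranoside (80 uM final) in 50 mM citric acid, 0.005% Tween-20, pH 4.5, 20 min at room temperature; AC50 from Hill fits.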

[8] = target: Arylsulfatase A (Homo sapiens) (UniProt P15289); assay: qHTS screen for enhancers of Arylsulfatase A (ASA1): LOPAC Validation Assay (AID 720538; active = well fitted curve in the direction sought with a large enough effect; an effect the other way counts as inactive or inconclusive; note: 0% is about no effect)
Chain of Arylsulfatase A (Homo sapiens) (P15289 whole entry, looked up): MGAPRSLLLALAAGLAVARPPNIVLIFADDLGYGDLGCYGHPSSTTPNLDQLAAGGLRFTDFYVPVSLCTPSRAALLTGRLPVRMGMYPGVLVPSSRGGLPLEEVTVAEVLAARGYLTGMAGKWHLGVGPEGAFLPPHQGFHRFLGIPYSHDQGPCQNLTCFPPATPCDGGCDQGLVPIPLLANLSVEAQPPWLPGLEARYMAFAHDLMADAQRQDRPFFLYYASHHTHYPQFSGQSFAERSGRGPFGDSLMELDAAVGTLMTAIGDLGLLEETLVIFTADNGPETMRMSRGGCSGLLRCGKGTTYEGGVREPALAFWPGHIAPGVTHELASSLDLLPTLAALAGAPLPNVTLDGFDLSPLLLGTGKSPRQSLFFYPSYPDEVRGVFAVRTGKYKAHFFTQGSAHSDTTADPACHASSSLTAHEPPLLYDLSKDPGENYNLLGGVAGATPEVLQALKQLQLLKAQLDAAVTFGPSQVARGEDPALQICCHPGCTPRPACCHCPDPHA
In short: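 Read-out: fluorescence at Ex=525/Em=598 nm after 1N NaOH final stop. Patient fibroblasts carrying ASA-I179S had 48h compound exposure, then 14h room-temperature pNCS hydrolysis (0.5mM final) in lysis buffer. Signal increase = enhanced activity.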

[9] = target: Alpha-galactosidase (Coffea arabica) (UniProt Q42656); assay: Counterscreen for Glucocerebrosidase Inhibitors: qHTS Assay for Coffee Bean alpha-Galactosidase at pH 5.9 (AID 998; active = well fitted curve in the direction sought with a large enough effect; an effect the other way counts as inactive or inconclusive;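 note: plate controls were uninhibited enzyme for no effect and no-enzyme basal signal for full effect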)
In short: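 Compounds were titrated from 0.7 nM to 77 uM against green coffee bean alpha-galactosidase (2 nM) using 80 uM fluorogenic 4-methylumbelliferyl substrate. After 20 min at room temperature, reactions were stopped at pH 10 and read by fluorescence.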

[10] = target: Bile acid receptor (Homo sapiens) (UniProt Q96RI1); assay: qHTS assay for small molecule agonists of farnesoid X receptor signaling (AID 588527); settings: HEK293T FXR-UAS-bla, beta-lactamase ratio, 16 h; activation: stronger effect = higher value;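 note: series mostly up to about 77 µM; 0% = vehicle basal and 100% = reference agonist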
Chain of Bile acid receptor (Homo sapiens) (Q96RI1 whole entry, looked up): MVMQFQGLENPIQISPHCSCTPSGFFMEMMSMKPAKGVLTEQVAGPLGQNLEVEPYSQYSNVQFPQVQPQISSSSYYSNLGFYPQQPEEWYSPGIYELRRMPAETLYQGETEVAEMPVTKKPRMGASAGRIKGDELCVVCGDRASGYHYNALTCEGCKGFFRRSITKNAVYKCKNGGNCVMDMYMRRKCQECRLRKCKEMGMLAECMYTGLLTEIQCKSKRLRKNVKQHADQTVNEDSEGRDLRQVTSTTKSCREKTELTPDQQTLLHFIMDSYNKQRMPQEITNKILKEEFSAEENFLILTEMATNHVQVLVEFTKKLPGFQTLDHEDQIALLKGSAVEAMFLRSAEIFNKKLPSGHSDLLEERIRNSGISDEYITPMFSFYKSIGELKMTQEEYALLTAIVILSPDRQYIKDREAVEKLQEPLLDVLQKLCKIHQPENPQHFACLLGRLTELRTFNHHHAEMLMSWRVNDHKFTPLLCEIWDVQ
In short: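 Agonist-mode beta-lactamase reporter in GeneBLAzer FXR-UAS-bla HEK293T cells, titration up to 92 uM, 16 h exposure at 37 C, CCF4 fluorescence. Response scaled to DMSO (0%) and 100 uM chenodeoxycholic acid (100%), then Hill-fitted for EC50 and efficacy.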

[11] = target: Nuclear receptor ROR-gamma (Homo sapiens) (UniProt P51449); assay: qHTS assay for small molecule antagonists of the retinoid-related orphan receptor gamma (ROR-gamma) signaling pathway (AID 651802; active = well fitted curve in the direction sought with a large enough effect; an effect the other way counts as inactive or inconclusive; note: series mostly up to about 92 µM; % is set by controls: 0 for no effect and ±100 for the full control effect; nearly all actives have a fitted effect of over 60% in size)
Chain of Nuclear receptor ROR-gamma (Homo sapiens) (P51449 whole entry, looked up): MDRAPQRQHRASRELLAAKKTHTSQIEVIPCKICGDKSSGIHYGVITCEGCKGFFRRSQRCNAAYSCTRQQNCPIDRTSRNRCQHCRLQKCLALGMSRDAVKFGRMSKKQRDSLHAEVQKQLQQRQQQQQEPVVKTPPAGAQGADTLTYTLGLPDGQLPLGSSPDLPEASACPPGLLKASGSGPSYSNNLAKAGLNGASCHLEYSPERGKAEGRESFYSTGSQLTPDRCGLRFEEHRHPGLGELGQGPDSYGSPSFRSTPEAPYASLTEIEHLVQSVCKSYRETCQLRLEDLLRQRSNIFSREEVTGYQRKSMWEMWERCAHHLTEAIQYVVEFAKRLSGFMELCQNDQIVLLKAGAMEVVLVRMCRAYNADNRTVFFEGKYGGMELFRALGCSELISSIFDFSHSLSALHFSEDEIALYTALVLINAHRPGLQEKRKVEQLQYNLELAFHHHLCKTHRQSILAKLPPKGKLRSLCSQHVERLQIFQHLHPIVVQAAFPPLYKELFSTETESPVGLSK
In short: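 CHO cells carrying TET-inducible ROR-gamma and an ROR response element–luciferase reporter were exposed to compound, then induced with doxycycline. After 16hr at 37C, luminescence was read; lower signal indicates antagonism.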

[12] = qHTS Assay for Identifying Gametocytocidal Compounds (AID 743244; active = well fitted curve in the direction sought with a large enough effect; an effect the other way counts as inactive or inconclusive;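 note: % is set by controls: 0 for no effect and ±100 for the full control effect; actives lower the fluorescent signal which means gametocytes are killed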); settings: P. falciparum 3D7 stage III-V gametocytes, alamarBlue, 72 h; max response: stronger effect = lower value
In short: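 Late gametocytes (III–V), P. falciparum 3D7; 72 h drug, then 24 h alamarBlue; resazurin reduction read by fluorescence.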

[13] = target: Ubiquitin carboxyl-terminal hydrolase 1 (Homo sapiens) (UniProt O94782); assay: Inhibitors of USP1/UAF1: Pilot qHTS (AID 504865; active = well fitted curve in the direction sought with a large enough effect; an effect the other way counts as inactive or inconclusive;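 note: rhodamine fluorescence freed from ubiquitin-rhodamine substrate followed over time; top concentration of the series differs between compounds; % is set by controls: 0 for no effect and ±100 for the full control effect; nearly all actives have a fitted effect of over 35% in size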)
Chain of Ubiquitin carboxyl-terminal hydrolase 1 (Homo sapiens) (O94782 whole entry, looked up): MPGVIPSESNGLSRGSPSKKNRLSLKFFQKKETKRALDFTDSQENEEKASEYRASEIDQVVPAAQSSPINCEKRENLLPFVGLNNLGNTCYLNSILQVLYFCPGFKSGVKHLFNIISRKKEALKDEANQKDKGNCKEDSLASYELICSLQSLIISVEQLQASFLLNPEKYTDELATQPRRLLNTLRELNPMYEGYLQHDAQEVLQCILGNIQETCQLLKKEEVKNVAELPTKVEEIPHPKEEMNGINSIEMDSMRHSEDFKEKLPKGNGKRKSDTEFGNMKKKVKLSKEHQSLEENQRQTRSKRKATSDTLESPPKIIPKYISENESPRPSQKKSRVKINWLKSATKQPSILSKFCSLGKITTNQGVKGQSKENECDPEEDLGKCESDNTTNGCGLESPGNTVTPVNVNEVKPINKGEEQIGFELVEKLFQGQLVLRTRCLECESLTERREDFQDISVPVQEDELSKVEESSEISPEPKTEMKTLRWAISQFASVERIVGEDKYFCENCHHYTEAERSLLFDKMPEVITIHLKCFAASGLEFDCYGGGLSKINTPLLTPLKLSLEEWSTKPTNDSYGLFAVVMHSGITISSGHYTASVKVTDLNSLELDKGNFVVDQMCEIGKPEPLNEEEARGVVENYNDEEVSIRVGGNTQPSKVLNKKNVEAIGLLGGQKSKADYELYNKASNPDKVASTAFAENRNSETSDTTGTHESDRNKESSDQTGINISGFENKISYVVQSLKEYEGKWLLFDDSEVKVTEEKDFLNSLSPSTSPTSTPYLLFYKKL
In short: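 1nM USP1/UAF1 + cpd, 15 min RT; start w/ Ub-Rho 150nM final; kinetic FL 480/540 nm, 6 reads q60 s. Buffer 50mM HEPES pH 7.8, 0.5mM EDTA, 1mM TCEP, 0.01% Tween-20, 0.1 mg/ml BSA.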

[14] = target: Cytochrome P450 3A4 (Homo sapiens) (UniProt P08684); assay: qHTS Assay for Activators of Cytochrome P450 3A4 (AID 885; active = well fitted curve in the direction sought with a large enough effect; an effect the other way counts as inactive or inconclusive; note: nearly all actives have a fitted effect of over 65% in size)
Chain of Cytochrome P450 3A4 (Homo sapiens) (P08684 whole entry, looked up): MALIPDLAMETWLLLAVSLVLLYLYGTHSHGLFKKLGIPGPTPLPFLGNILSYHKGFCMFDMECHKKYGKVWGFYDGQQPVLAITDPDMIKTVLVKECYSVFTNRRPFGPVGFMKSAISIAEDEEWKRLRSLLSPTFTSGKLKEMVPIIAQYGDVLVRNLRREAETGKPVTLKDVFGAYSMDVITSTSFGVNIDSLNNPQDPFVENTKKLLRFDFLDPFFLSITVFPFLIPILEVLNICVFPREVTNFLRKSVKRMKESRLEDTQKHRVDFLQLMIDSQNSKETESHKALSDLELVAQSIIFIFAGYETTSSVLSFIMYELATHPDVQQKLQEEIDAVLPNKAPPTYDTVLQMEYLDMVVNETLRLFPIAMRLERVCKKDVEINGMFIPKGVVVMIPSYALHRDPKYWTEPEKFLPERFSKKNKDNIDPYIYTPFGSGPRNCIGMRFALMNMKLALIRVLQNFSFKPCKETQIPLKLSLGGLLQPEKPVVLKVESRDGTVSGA
In short: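 Signal was normalized against complete inhibition by 57 uM ketoconazole. The reaction used 20nM CYP3A4 with 25uM Luciferin-PPXE, 10-min compound preincubation and a 60-min NADPH-supported step at RT.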

NC(N)=N[C@@H](CCC(=O)O)C(=O)O
inactive: Potency [1] | outcome [2] | Potency [3] | Potency [4] | Potency [5] | Potency [6]

CN1CCc2cc(O)c(O)cc2C(c2ccccc2)C1 (configuration not stated)
inactive: Potency [1] | outcome [2] | Potency [3] | Potency [4] | Potency [5] | Potency [6]

CC(=O)/C(C)=N/O
inactive: Potency [1] | outcome [2] | Potency [3] | Potency [4] | Potency [5] | Potency [6]

CCCCC/C=C\CC(O)/C=C/c1cccc(CC(O)CCCCO)n1 (configuration not stated)
inactive: Potency [1] | outcome [2] | Potency [3] | Potency [4] | Potency [5] | Potency [6]

CC1(C)CCC(NC(=O)[C@@H](N)CCC(=O)O)CC1
inactive: Potency [1] | outcome [2] | Potency [3] | Potency [4] | Potency [5] | Potency [6]

NCC(O)c1ccc(O)c(O)c1 (configuration not stated)
inactive: Potency [1] | outcome [2] | Potency [3] | Potency [4] | Potency [5] | Potency [6]

N[C@@H](CCCC(=O)O)C(=O)O
inactive: Potency [1] | outcome [2] | Potency [3] | Potency [4] | Potency [5] | Potency [6]

COc1cc(C(O)CO)ccc1O (configuration not stated)
inactive: Potency [1] | outcome [2] | Potency [3] | Potency [4] | Potency [5] | Potency [6]

OC[C@H]1NC[C@@H](O)[C@@H]1O
inactive: Potency [1] | outcome [2] | Potency [3] | Potency [4] | Potency [5] | Potency [6]

Cc1cccc(C2CN(C)CCc3c2cc(O)c(O)c3Cl)c1 (configuration not stated)
inactive: Potency [1] | outcome [2] | Potency [3] | Potency [4] | Potency [5] | Potency [6]

CC(N)=NCCCC[C@@H](N)C(=O)O
inactive: Potency [1] | outcome [2] | Potency [3] | Potency [4] | Potency [5] | Potency [6]

Oc1ccc(C2CNCc3sccc32)cc1O (configuration not stated)
inactive: Potency [1] | outcome [2] | Potency [3] | Potency [4] | Potency [5] | Potency [6]

C=CCN1CCc2c(cc(O)c(O)c2Br)[C@@H](c2ccccc2)C1
inactive: Potency [1] | outcome [2] | Potency [3] | Potency [4] | Potency [5] | Potency [6]

Cn1cc(C(F)(F)F)nc1-c1ccc(OCC(O)CNCCOc2ccc(O)c(C(N)=O)c2)cc1 (configuration not stated)
inactive: Potency [1] | outcome [2] | Potency [3] | Potency [4] | Potency [5] | Potency [6]

COc1cccc(C(=O)NCCN2CCN(c3ccc(Cl)cc3)CC2)c1
inactive: outcome [7] | Potency [1] | outcome [2] | Potency [3] | Potency [4] | Potency [5] | Potency [6]

NC(=O)CNCCC(c1ccccc1)c1ccccc1
inactive: outcome [7] | Potency [1] | outcome [2] | Potency [3] | Potency [4] | Potency [5] | Potency [6]

N[C@H]1CONC1=O
inactive: Potency [1] | outcome [2] | Potency [3] | Potency [4] | Potency [5] | Potency [6]

Nc1c(S(=O)(=O)O)cc(Nc2ccc(Nc3nc(Cl)nc(Nc4ccc(S(=O)(=O)O)cc4)n3)c(S(=O)(=O)O)c2)c2c1C(=O)c1ccccc1C2=O
inactive: outcome [7] | Potency [1] | outcome [2] | Potency [3] | Potency [4] | Potency [5] | Potency [6]

COC(=O)C1=C(C)NC(C)=C([N+](=O)[O-])C1c1ccccc1C(F)(F)F (configuration not stated)
inactive: Potency [1] | outcome [2] | Potency [3] | Potency [4] | Potency [5] | Potency [6]

CC(=O)[C@H]1CCC2C3CC=C4C[C@@H](OS(=O)(=O)O)CC[C@]4(C)C3CC[C@@]21C (some centres not stated)
inactive: Potency [1] | outcome [2] | Potency [8] | Potency [3] | Potency [4] | Potency [5] | Potency [6]

CN1CCN(c2nc3cc(C(F)(F)F)ccc3n3cccc23)CC1
inactive: outcome [7] | outcome [9] | Potency [1] | outcome [2] | Potency [3] | Potency [4] | Potency [5] | Potency [6]

Cc1cccc(C)c1OCC(N)C(C)C (configuration not stated)
inactive: Potency [1] | outcome [2] | Potency [3] | Potency [4] | Potency [5] | Potency [6]

O=C(O)C1CCCNC1 (configuration not stated)
inactive: Potency [1] | outcome [2] | Potency [3] | Potency [4] | Potency [5] | Potency [6]

CCCc1c(-c2ccc(O)cc2)nn(-c2ccc(O)cc2)c1-c1ccc(O)cc1
active: Potency [1] 2 µM
inactive: outcome [7] | outcome [9] | outcome [2] | activation [10] 1.37% | Potency [3] | Potency [4] | Potency [5] | Potency [6]

CN1CCC[C@H]1c1cccnc1
inactive: Potency [1] | outcome [2] | Potency [11] | Potency [8] | max response [12] 8.91% | Potency [3] | Potency [4] | Potency [5] | Potency [6]

CCCCCCCCCCCCCCSCC(=O)O
inactive: outcome [7] | outcome [9] | Potency [1] | outcome [2] | activation [10] 0.99% | Potency [3] | Potency [4] | Potency [5] | Potency [6]

Cn1c(=O)[nH]c2ncn(C)c2c1=O
inactive: outcome [7] | Potency [1] | outcome [2] | Potency [3] | Potency [4] | Potency [5] | Potency [6]

CC1(C)CCC=[N+]1[O-]
inactive: outcome [7] | Potency [1] | outcome [2] | Potency [3] | Potency [4] | Potency [5] | Potency [6]

NC(CCCP(=O)(O)O)C(=O)O (configuration not stated)
inactive: Potency [1] | outcome [2] | Potency [13] | Potency [3] | Potency [4] | Potency [5] | Potency [6]

COc1ccc2c(c1)c(CC(=O)O)c(C)n2C(=O)c1ccccc1
inactive: outcome [7] | Potency [1] | outcome [2] | Potency [3] | Potency [4] | Potency [5] | Potency [6]

CC1(C)CCC2=C(O1)c1ccccc1C(=O)C2=O
active: Potency [1] 11.2 µM
inactive: Potency [14] | outcome [7] | outcome [2] | Potency [3] | Potency [4] | Potency [5] | Potency [6]
